# Data reported in publication PMC7862700, “An all-to-all approach to the identification of sequence-specific readers for epigenetic DNA modifications on cytosine”.
# Legend:
# Experiment in all cases: DAPPL (digital affinity profiling via proximity ligation, sequencing); 10 mM Tris-HCl pH 7.5, 50 mM NaCl, 1 mM DTT, 4% glycerol, room temperature, 30 min; GST-TFs on glutathione beads, 16-mer random dsDNA library, 0.1% formaldehyde crosslink after washing; high values mean tight binding
# GABPA = biological target: T1, GABPA (Homo sapiens, UniProt Q06546 1-454); details: protein: recombinant; tags: N-terminal GST; dsDNA, one strand shown
# T1 sequence: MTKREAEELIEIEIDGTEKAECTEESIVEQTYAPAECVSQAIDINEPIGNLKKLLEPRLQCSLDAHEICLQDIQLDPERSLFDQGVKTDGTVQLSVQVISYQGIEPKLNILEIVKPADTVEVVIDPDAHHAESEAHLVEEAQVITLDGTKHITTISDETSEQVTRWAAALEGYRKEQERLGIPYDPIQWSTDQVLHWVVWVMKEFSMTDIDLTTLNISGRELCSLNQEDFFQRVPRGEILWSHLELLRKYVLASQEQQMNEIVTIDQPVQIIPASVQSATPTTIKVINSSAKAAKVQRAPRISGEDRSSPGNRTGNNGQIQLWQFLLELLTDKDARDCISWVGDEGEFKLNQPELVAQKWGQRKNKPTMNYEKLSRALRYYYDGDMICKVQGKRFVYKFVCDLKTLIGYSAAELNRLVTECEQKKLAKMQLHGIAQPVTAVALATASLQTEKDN
# Method in brief: (§1)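 GST fusions of human transcription factors were expressed in yeast and captured with glutathione beads. Once given DNA barcodes and pooled alongside a tag-only sample, they were incubated for 30 min at room temperature with 200 nmole of a random double-stranded 16-mer DNA library in Tris/NaCl/DTT/glycerol buffer, then washed, crosslinked (0.1% formaldehyde), proximity-ligated, PCR-amplified and sequenced on an Illumina NextSeq500. The binding signal of each hexamer is its read frequency for a factor divided by its frequency for the tag-only sample.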
# ELF1 = ELF1 (Homo sapiens, UniProt P32519 1-619); details: protein: recombinant; tags: N-terminal GST; dsDNA, one strand shown
# Method in brief: as §1
# EHF = biological target: T2, EHF (Homo sapiens, UniProt Q9NZC4 1-300); details: protein: recombinant; tags: N-terminal GST; dsDNA, one strand shown
# T2 sequence: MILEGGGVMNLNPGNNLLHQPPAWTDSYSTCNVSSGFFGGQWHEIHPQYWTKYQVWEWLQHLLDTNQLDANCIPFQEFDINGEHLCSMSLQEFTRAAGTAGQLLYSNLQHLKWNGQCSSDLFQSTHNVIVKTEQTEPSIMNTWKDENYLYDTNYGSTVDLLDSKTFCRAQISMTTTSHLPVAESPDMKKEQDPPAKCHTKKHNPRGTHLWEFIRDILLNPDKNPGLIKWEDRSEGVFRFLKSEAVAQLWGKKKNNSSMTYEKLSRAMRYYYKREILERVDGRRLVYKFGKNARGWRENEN
# Method in brief: as §1
# SPI1 = SPI1 (Homo sapiens, UniProt P17947 1-270); details: protein: recombinant; tags: N-terminal GST; dsDNA, one strand shown
# Method in brief: as §1
# ELK3 = biological target: T3, ELK3 (Homo sapiens, UniProt P41970 1-407); details: protein: recombinant; tags: N-terminal GST; dsDNA, one strand shown
# T3 sequence: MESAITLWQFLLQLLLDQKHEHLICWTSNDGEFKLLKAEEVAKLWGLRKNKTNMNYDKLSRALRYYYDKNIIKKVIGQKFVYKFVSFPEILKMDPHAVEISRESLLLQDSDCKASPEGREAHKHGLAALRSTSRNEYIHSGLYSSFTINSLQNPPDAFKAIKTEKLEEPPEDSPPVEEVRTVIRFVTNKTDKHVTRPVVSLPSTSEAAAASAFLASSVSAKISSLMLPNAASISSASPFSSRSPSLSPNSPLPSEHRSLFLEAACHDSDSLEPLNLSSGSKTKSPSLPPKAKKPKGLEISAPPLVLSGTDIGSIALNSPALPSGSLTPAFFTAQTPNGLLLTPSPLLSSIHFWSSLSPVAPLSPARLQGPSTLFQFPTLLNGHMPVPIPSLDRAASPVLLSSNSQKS
# Method in brief: as §1
# FEV = biological target: T4, FEV (Homo sapiens, UniProt Q99581 1-238); details: protein: recombinant; tags: N-terminal GST; dsDNA, one strand shown
# T4 sequence: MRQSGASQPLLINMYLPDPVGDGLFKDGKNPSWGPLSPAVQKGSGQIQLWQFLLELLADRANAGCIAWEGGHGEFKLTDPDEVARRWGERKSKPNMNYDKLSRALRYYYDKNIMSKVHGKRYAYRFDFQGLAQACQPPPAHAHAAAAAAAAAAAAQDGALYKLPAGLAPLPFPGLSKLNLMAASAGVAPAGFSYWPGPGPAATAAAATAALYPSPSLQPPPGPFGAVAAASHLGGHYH
# Method in brief: as §1
# HSF1 = HSF1 (Homo sapiens, UniProt Q00613 1-529); details: protein: recombinant; tags: N-terminal GST; chain copies: 3; dsDNA, one strand shown
# Method in brief: as §1
# ELF4 = ELF4 (Homo sapiens, UniProt Q99607 1-663); details: protein: recombinant; tags: N-terminal GST; dsDNA, one strand shown
# Method in brief: as §1
# ELK4 = biological target: T5, ELK4 (Homo sapiens, UniProt P28324-2 1-405); details: protein: recombinant; tags: N-terminal GST; dsDNA, one strand shown
# T5 sequence: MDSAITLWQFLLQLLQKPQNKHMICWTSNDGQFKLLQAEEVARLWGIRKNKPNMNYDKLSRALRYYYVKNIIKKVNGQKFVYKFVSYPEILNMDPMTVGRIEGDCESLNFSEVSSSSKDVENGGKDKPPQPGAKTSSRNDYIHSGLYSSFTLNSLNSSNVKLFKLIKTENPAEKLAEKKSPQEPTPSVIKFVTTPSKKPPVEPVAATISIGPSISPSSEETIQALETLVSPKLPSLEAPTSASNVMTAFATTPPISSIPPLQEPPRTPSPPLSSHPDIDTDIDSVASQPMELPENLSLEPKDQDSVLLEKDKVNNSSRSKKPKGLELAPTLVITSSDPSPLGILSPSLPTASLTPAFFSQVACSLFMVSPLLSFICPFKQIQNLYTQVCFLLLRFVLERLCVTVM
# Method in brief: as §1
# ELF3 = biological target: T6, ELF3 (Homo sapiens, UniProt P78545 1-371); details: protein: recombinant; tags: N-terminal GST; dsDNA, one strand shown
# T6 sequence: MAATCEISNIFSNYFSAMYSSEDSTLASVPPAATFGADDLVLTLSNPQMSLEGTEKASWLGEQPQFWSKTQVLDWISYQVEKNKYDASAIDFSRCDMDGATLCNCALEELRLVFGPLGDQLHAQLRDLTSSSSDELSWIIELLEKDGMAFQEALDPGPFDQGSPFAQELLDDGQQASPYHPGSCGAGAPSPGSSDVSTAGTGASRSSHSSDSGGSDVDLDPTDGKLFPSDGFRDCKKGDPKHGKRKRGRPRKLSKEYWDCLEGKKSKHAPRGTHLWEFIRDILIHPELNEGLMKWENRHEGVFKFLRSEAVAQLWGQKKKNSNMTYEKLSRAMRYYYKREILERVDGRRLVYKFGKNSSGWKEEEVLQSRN
# Method in brief: as §1
# ERF = biological target: T7, ERF (Homo sapiens, UniProt P50548 1-548); details: protein: recombinant; tags: N-terminal GST; dsDNA, one strand shown
# T7 sequence: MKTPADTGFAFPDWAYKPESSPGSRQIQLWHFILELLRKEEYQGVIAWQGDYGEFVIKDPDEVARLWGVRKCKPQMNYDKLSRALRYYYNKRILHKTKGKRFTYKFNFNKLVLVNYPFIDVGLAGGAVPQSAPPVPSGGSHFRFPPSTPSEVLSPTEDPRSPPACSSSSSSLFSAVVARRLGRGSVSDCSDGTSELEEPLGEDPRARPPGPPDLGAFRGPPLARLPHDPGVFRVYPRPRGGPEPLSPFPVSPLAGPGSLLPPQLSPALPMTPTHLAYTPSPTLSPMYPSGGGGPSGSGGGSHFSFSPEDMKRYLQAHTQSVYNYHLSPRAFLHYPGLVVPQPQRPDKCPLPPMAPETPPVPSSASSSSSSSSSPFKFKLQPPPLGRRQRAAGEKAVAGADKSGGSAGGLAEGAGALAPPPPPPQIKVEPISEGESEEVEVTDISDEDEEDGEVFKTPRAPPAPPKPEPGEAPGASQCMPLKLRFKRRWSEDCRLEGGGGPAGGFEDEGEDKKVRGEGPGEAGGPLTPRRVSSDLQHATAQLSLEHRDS
# Method in brief: as §1
# ETS2 = biological target: T8, ETS2 (Homo sapiens, UniProt P15036 1-469); details: protein: recombinant; tags: N-terminal GST; dsDNA, one strand shown
# T8 sequence: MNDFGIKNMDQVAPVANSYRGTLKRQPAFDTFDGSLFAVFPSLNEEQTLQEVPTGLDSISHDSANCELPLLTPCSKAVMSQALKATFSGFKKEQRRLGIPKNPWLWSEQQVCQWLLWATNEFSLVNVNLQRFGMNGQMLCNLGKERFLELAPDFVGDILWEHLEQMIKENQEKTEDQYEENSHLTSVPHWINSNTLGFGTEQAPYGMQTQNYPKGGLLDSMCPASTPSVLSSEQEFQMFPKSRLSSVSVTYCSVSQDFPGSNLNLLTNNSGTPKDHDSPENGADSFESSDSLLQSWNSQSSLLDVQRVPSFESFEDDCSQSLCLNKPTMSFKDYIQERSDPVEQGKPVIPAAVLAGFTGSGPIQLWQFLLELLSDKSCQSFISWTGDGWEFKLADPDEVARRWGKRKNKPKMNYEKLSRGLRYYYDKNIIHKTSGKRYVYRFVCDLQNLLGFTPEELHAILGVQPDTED
# Method in brief: as §1
# ETV7 = biological target: T9, ETV7 (Homo sapiens, UniProt Q9Y603 1-341); details: protein: recombinant; tags: N-terminal GST; dsDNA, one strand shown
# T9 sequence: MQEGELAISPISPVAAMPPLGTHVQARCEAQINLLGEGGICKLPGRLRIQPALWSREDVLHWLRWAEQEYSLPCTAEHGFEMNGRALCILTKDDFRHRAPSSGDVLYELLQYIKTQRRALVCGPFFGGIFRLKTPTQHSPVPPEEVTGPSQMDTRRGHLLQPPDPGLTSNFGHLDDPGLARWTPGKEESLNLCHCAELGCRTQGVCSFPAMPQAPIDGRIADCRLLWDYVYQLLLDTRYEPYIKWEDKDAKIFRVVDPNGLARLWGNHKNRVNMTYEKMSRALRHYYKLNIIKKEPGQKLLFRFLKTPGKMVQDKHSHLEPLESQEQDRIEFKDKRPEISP
# Method in brief: as §1
# ETV6 = ETV6 (Homo sapiens, UniProt P41212 1-452); details: protein: recombinant; tags: N-terminal GST; dsDNA, one strand shown
# Method in brief: as §1
# SPIC = biological target: T10, SPIC (Homo sapiens, UniProt Q8N5J4 1-248); details: protein: recombinant; tags: N-terminal GST; dsDNA, one strand shown
# T10 sequence: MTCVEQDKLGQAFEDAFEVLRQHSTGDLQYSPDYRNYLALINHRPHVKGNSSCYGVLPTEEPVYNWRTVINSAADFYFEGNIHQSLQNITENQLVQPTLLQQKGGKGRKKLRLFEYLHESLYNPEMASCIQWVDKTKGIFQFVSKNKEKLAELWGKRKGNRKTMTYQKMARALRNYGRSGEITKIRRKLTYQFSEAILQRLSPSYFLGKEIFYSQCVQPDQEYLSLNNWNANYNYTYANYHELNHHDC
# Method in brief: as §1
# CRX = CRX (Homo sapiens, UniProt O43186 1-299); details: protein: recombinant; tags: N-terminal GST; dsDNA, one strand shown
# Method in brief: as §1
# ETV1 = ETV1 (Homo sapiens, UniProt P50549 1-477); details: protein: recombinant; tags: N-terminal GST; dsDNA, one strand shown
# Method in brief: as §1
# Chain of HSF1 (Q00613 whole entry): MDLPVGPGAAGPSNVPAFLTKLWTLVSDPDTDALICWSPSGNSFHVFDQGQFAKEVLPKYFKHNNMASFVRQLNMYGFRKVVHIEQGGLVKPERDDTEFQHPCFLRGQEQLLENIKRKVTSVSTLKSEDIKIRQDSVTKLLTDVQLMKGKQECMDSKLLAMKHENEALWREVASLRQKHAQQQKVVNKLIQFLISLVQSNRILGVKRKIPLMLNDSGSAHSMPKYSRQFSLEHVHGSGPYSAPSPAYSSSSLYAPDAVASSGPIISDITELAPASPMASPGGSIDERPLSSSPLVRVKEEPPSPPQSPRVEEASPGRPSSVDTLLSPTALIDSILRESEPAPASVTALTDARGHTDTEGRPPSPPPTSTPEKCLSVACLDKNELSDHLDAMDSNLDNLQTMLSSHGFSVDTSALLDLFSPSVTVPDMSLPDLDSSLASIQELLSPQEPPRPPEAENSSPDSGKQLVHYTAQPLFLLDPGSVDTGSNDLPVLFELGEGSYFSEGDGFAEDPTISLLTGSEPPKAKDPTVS
# Chain of CRX (O43186 whole entry): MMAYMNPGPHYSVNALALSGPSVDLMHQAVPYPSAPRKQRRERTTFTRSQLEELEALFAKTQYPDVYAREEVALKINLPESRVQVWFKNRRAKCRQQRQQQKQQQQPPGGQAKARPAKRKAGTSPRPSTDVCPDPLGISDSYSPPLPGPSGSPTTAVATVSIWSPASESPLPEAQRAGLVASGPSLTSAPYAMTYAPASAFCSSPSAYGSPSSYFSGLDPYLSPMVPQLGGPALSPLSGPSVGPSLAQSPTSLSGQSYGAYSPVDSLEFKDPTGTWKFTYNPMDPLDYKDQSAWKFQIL
# Chain of ELF4 (Q99607 whole entry): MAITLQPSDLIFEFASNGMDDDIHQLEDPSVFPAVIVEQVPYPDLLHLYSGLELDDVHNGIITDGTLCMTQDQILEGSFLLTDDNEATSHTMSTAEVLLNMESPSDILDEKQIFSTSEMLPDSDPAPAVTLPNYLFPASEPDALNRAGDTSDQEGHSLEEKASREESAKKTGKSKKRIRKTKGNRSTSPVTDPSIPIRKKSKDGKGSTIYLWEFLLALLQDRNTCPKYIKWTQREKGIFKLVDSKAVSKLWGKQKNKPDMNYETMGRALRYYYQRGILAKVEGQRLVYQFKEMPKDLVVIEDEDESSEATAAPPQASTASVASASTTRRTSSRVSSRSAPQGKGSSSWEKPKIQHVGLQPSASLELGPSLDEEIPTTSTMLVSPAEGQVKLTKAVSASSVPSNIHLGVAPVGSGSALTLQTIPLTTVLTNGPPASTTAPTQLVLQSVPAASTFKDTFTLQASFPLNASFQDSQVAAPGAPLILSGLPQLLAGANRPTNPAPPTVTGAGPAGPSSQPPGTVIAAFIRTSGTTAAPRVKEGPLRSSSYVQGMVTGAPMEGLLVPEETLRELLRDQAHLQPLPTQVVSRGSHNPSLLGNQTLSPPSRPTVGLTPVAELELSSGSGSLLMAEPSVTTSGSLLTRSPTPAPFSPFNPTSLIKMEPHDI
# Chain of ETV6 (P41212 whole entry): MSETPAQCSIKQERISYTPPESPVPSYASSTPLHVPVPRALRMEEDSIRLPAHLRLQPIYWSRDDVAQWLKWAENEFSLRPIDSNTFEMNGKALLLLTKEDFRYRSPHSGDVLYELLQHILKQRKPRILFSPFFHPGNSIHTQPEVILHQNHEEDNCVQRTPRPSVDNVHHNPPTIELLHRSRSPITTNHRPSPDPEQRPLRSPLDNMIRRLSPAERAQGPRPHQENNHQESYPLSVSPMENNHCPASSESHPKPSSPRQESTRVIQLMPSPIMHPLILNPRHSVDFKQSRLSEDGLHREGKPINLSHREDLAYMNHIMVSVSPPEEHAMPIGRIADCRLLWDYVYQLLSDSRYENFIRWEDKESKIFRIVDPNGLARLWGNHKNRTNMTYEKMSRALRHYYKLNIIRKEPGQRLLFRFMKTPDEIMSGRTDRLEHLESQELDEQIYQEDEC
# Chain of ETV1 (P50549 whole entry): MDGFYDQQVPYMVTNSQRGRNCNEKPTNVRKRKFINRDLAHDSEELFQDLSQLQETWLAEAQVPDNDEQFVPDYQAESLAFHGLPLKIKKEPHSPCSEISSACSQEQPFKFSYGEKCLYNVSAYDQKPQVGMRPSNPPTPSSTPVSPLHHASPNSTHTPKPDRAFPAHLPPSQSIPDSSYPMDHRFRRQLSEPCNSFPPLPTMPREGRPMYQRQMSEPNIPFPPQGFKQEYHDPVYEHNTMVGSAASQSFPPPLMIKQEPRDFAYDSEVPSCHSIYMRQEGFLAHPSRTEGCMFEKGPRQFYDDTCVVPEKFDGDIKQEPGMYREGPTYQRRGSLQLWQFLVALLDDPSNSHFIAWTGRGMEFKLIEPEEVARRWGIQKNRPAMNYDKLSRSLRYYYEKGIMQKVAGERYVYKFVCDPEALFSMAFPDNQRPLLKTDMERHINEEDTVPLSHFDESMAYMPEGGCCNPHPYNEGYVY
# Chain of ELF1 (P32519 whole entry): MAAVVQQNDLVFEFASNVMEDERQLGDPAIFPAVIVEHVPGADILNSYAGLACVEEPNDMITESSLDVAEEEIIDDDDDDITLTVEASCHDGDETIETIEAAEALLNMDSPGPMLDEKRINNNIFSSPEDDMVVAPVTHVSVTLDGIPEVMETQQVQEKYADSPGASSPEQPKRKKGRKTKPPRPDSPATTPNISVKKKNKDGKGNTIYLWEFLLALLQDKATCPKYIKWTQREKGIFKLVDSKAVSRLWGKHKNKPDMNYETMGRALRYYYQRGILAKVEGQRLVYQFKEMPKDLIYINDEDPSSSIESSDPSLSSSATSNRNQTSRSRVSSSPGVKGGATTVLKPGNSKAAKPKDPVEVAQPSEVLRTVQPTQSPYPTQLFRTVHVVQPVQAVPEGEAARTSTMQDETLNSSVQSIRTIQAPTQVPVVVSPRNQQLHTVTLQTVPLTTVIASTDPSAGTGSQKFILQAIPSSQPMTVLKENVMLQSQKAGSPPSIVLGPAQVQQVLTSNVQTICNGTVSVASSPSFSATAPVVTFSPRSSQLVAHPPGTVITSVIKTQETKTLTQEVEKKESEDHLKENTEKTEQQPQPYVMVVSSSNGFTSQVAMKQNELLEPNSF
sequence,measurement,setting,value
CGAATG,binding signal,GABPA,"1.12 fold enrichment (6-mer frequency, TF over GST control)"
same,binding signal,ELF1,"1.05 fold enrichment (6-mer frequency, TF over GST control)"
same,binding signal,EHF,"1.05 fold enrichment (6-mer frequency, TF over GST control)"
same,binding signal,SPI1,"1.03 fold enrichment (6-mer frequency, TF over GST control)"
same,binding signal,ELK3,"1.01 fold enrichment (6-mer frequency, TF over GST control)"
same,binding signal,FEV,"1.01 fold enrichment (6-mer frequency, TF over GST control)"
same,binding signal,HSF1,"1.5 fold enrichment (6-mer frequency, TF over GST control)"
same,binding signal,ELF4,"1.13 fold enrichment (6-mer frequency, TF over GST control)"
same,binding signal,ELK4,"1.07 fold enrichment (6-mer frequency, TF over GST control)"
same,binding signal,ELF3,"1.12 fold enrichment (6-mer frequency, TF over GST control)"
same,binding signal,ERF,"1.02 fold enrichment (6-mer frequency, TF over GST control)"
same,binding signal,ETS2,"1.14 fold enrichment (6-mer frequency, TF over GST control)"
same,binding signal,ETV7,"1.08 fold enrichment (6-mer frequency, TF over GST control)"
same,binding signal,ETV6,"1.11 fold enrichment (6-mer frequency, TF over GST control)"
AGAACT,binding signal,HSF1,"1.63 fold enrichment (6-mer frequency, TF over GST control)"
same,binding signal,SPIC,"1.03 fold enrichment (6-mer frequency, TF over GST control)"
same,binding signal,CRX,"1.02 fold enrichment (6-mer frequency, TF over GST control)"
TAGCGC,binding signal,GABPA,"1.01 fold enrichment (6-mer frequency, TF over GST control)"
same,binding signal,HSF1,"1.02 fold enrichment (6-mer frequency, TF over GST control)"
same,binding signal,ELF4,"1.01 fold enrichment (6-mer frequency, TF over GST control)"
same,binding signal,CRX,"1.03 fold enrichment (6-mer frequency, TF over GST control)"
same,binding signal,ETV1,"1.07 fold enrichment (6-mer frequency, TF over GST control)"
same,binding signal,ERF,"1.03 fold enrichment (6-mer frequency, TF over GST control)"
TTAGTG,binding signal,HSF1,"1.3 fold enrichment (6-mer frequency, TF over GST control)"
same,binding signal,ELK4,"1.11 fold enrichment (6-mer frequency, TF over GST control)"
same,binding signal,CRX,"1.89 fold enrichment (6-mer frequency, TF over GST control)"
